Molecules are shown by their SMILES. Values joined by “and” are separate entries in the source; they are usually repeats but may differ in a detail not shown here. Identical values can stand only once. Compounds without any hit were thinned out: in the full panel of roughly 83,000, 20% have a hit.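 The endpoint reported here, percent growth, reads 100 for growth as untreated, 0 for no net growth and -100 for all cells dead.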 Active and inactive are the calls of the source. The calls were made as follows: active = growth percent below 10; inactive = the rest.

The results in this text go back to PubChem BioAssay (NCI).

In this experiment the test system is HL-60(TB) leukemia. Put plainly: NCI-60 one-dose screen, 48 h (100 = growth as untreated, 0 = no growth, -100 = all killed). Particulars: 10 µM unless noted.
Turning to `O=C1NC(=O)N(Cc2ccccc2)CC1Br` (centres undefined), the growth was 56.4% (inactive).

`Cc1ccc(C)c2c1sc1nc3nc4sc5ccccc5n4c(=N)c3c(=O)n12`: the growth was 89% (inactive). Then `O=C1Nc2ccc(I)cc2C1=O`, with 111% (inactive).

For the molecule `O=C(NCCc1ccccc1)/C(=C\c1ccc(Cl)cc1Cl)NC(=O)c1ccccc1`, the growth is 112% (inactive).

On to `Nc1cc(-c2cccc(OC(F)(F)F)c2)nc2ccc(N3CCCC3)cc12`, for which the growth is -35.5% (active) and -28.5% (active) and -11.6% (active).

`CCOC(=O)c1nnn(C(Cc2ccccc2Cl)C(=O)OCC)c1C` (centres undefined): the growth was 96.5% (inactive).

With `CCN1C(=O)N(c2ccccc2)C2NN=c3s/c(=C4\C(=O)N(C(C)C)c5ccccc54)c(=O)n3C21` (centres undefined), the growth was -16.1% (active). Then `Cc1ccc(S(=O)(=O)Nc2ccc(-c3cc(-c4cccc(F)c4)c(C#N)c(N)n3)cc2)cc1`, with -14.9% (active); and `COC(=O)c1cc(-c2ccc(OC)cc2)[nH]c1N/N=C/c1c(Cl)cccc1Cl`, with -44.9% (active).
